From PubChem BioAssay
CCHFV vOTU inh – CCHFV vOTU protease inhibitors, primary screen, biochemical, Pep-AMC substrate, fluorescence; Crimean-Congo hemorrhagic fever virus L polyprotein viral ovarian tumor (vOTU) protease …; 370,000 compounds, 0.55% hits; inhibition, % at 11.5 µM; also: 0% = vehicle wells with enzyme and 100% = no enzyme wells
RecA intein inh – Mtb RecA intein splicing inhibitors, primary screen, biochemical, fluorescence, HTS | cell-free RecA intein splicing | inhibition, % (test concentration not listed) | 290,000 compounds, 0.75% hits | AID 2221, 2009; in the data active = inhibition above about 30%; inconclusive = no clear call, values can overlap the other calls;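 also: 0% = vehicle wells and 100% = reference inhibitor control wells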
Mtb FBA inh – Mtb FBA enzyme inhibitors, primary screen, biochemical, fluorescence, strain H37Rv | Fructose-bisphosphate aldolase (Mycobacterium tuberculosis (strain ATCC 25618 / H37Rv)), … | purified M. tuberculosis FBA, fluorescence read-out | inhibition, % at 1 µM | 360,000 compounds, 2.3% hits | AID 588726, 2011; in the data active = inhibition above about 27%;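 also: 0% = vehicle and 100% = reference inhibitor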
Target sequence (P9WQA3 whole entry, looked up): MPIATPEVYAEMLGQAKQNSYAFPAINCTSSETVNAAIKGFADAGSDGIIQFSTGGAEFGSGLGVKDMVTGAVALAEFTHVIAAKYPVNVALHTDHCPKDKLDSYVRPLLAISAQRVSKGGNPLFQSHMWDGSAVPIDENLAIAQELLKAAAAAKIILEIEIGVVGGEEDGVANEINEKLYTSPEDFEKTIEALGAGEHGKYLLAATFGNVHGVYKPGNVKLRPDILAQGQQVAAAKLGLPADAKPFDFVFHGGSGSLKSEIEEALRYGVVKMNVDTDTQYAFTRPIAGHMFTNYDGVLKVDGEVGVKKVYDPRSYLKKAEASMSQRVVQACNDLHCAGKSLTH
Mtb betalactam – beta-lactam sensitization of Mtb H37Rv, H37Rv. M. tuberculosis H37Rv growth with meropenem, percent inhibition. inhibition, % at 25 µM. 330,000 compounds, 0.27% hits; call rule not given here;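 also: growth measured after seven days incubation then overnight dye step; 0% = bacteria only wells and 100% = bacteria with antibiotic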
GDH-TPI inh – GDH-TPI coupling enzyme inhibitors, primary screen, artefact control for M. tuberculosis FBA inhibitor project, biochemical, absorbance, full deck; GDH-TPI coupled enzyme counterscreen, NADH absorbance; inhibition, % at 4.8 µM; 360,000 compounds, 1.2% hits;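 also: 0% = DMSO wells and 100% = wells lacking the enzyme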
Numbers without * were called inactive; i = inactive; ? = inconclusive; / = not tested or not shown; + = active, no number. Sampled rows, rich in hits. Any-hit rate of the full collection: about 4.2%. Rule as the data show it, unless noted: active = inhibition above about 30%; inactive = the rest.

SMILES	CCHFV vOTU inh	RecA intein inh	Mtb FBA inh	Mtb betalactam	GDH-TPI inh
Cc1nn(C)c(C)c1C1C(C#N)=C(N)Oc2n[nH]c(C)c21 (stereo not given)	5.7	43.5*	-0.8	-1.2	-4.5
Cc1cc2nnc(SCC(=O)NC3CCCCC3)n2c(N)n1	4.6	-2.7	0.9	6.6	8.8
COCCNC(=O)/C(C#N)=C/c1cc(C)n(-c2ccc(C)cc2)c1C	4.3	1.0	6.0	-0.7	31.1*
Oc1ccc(/C=N/N=C/c2ccc(O)c(O)c2)cc1O	5.3	-6.5	0.1	2.8	43.1*
O=C(CCl)Nc1cc(S(=O)(=O)N2CCCCCC2)ccc1Cl	-12.3	66.7*	3.1	93.3	7.0
CCOC(=O)[C@@H]1c2[nH]c3ccccc3c2C[C@@]2(C(=O)OC)C=CCN12	10.7	/	/	/	/
COCCCNC(=S)N/N=C/c1ccc(O)cc1	-2.2	-2.3	-1.1	26.9	70.1*
COc1cc(/C=N/NC(=O)c2cc(-c3c(C)nn(-c4ccccc4)c3C)n[nH]2)ccc1O	9.3	0.1	-1.4	93.9	33.0*
Cc1ccccc1C(=O)N/N=C/c1ccc(Sc2ccccn2)o1	7.2	-0.6	0.6	/	25.6
CCCc1cc(=O)oc2cc(OCC(=O)NCCN3CCOCC3)c(Cl)cc12	4.1	/	16.4	/	32.7*
c1ccc(Cn2ccc(-c3cnc(-c4ccccc4)s3)n2)cc1	-38.2	3.6	182.4*	73.1	18.3
O=C(CSC1CCc2ccccc21)NNC(=O)Nc1ccc(Cl)cc1 (stereo not given)	-8.1	/	/	/	/
CC1(C)N=C(SCC(=O)Nc2ccc(Cl)cc2)C(c2ccc(Cl)cc2)=N1	28.6	44.4*	1.9	-1.8	3.1
COc1cc(/C=N/NC(=O)c2cc(-c3ccc4c(c3)OCO4)n[nH]2)ccc1O	10.6	-0.1	-2.7	-3.9	38.9*
C(=N\Nc1nc2ccccc2s1)/c1cccs1	13.4	1.9	0.2	81.4	42.5*
CC(C)(C)CC(=O)Nc1cc(S(=O)(=O)N2CCCCCC2)ccc1Cl	5.2	3.2	3.4	-4.7	7.6
O=C(CN1CCCCC1)N/N=C/c1cccc(Cl)c1	-1.7	0.8	0.4	2.1	2.9
Cc1cc(OCC(=O)N(C)c2ccccc2)cc2c1C(=O)CC(C)(C)O2	1.3	/	7.7	0.2	1.5
Nc1c(-c2ccc3c(c2)OCCO3)oc2ccccc2c1=O	12.4	-23.7	+	2.8	-2.2
COC(=O)[C@H](C(C)C)N(Cc1cn(Cc2ccccc2)nn1)S(=O)(=O)c1ccc(F)cc1Br	12.5	/	/	/	/
COc1ccc(C(=O)CSc2nnc(-c3cccnc3)n2-c2ccccc2)cc1	-3.1	/	/	/	/
COc1ccccc1C(=O)N/N=C/C(C)=C/c1ccccc1	-1.9	2.5	-5.2	-1.7	32.2*
O=C(Nc1cccc(C(F)(F)F)c1)OC1CCC12CCC(c1ccccc1)CC2 (stereo not given)	19.3	/	/	/	/
CCOc1ccc(/C=C/C(O)=C2/C(=O)N(C)C3(C)CC2c2ccccc2O3)cc1OC (stereo not given)	5.0	-25.3	2.9	5.0	38.8*
O=C(N/N=C/C(Br)=C\c1ccccc1)c1cccs1	-3.7	3.6	-0.1	59.5	30.6*
SMILES	CCHFV vOTU inh	RecA intein inh	Mtb FBA inh	Mtb betalactam	GDH-TPI inh
Cc1ccccc1C(=O)NC1CCCCN(Cc2cccc(C(F)(F)F)c2)C1=O (stereo not given)	10.8	/	/	/	/
Cn1c(N)c(N=Cc2ccccc2)c(=O)n(C)c1=O	-0.5	/	6.1	/	-8.8
Nc1ccc2nc3c(=O)n(CCc4ccccc4)c(=O)[nH]c3nc2c1	5.6	-189.1	-10.9	-5.4	4.6
CCCN(CC1CC1)C(=O)CNc1nnnn1-c1ccccc1	4.5	/	/	/	/
COc1ccc(N=c2cc(-c3ccc(OC)cc3)oc3ccccc23)cc1	-1.7	9.7	13.1	-4.4	18.4
O=C1N/C(=C\c2ccc(O)cc2)C(O)=C1C=NCc1ccccc1	9.0	6.8	-3.5	3.0	37.1*
Cc1ccc(N/C=C(\C#N)c2ccc(OCCCF)cc2)cc1	18.2	1.6	0.8	87.6	40.8*
C=CCn1c(COc2ccccc2)nnc1SCC(=O)Nc1ccc(Oc2ccccc2)cc1	9.1	/	/	/	/
O=C(NCc1cccs1)c1cc2ccccc2o1	-13.1	-3.8	-2.9	-2.8	-5.9
NC(=S)N/N=C1\CC(c2ccc3c(c2)OCCO3)Oc2ccc(F)cc21 (stereo not given)	6.3	-0.8	-2.4	-11.1	40.1*
COc1cc(NC(=O)CCl)ccc(=O)c1	-9.0	/	3.0	/	42.5*
COCCCNC(=S)N/N=C/c1ccc(OC)cc1	-7.5	-0.5	-0.4	28.1	10.2
Cc1ccccc1-n1c(O)c(C=Nc2ccc3c(c2)OCO3)c(=O)[nH]c1=O	16.6	-2.3	-2.0	93.7	33.0*
O[C@H](COc1ccc(Cl)cc1)CN1CCC(C(O)(c2ccccc2)c2ccccc2)CC1	-0.6	/	/	/	/
COc1cccc(/C=C(\C#N)c2nc3ccccc3[nH]2)c1OCC(=O)O	6.9	-3.5	4.7	2.8	35.0*
O=C(Nc1nc2cc3c(cc2s1)OCCO3)c1cccs1	13.8	-0.8	3.8	-0.9	37.7*
COc1cccc(Nc2ncc(C(=O)O)c3ccccc23)c1	10.4	0.8	-4.2	3.8	36.1*
Cc1ccc(C2=NN(C(=O)c3cccs3)C(c3ccccc3O)C2)cc1 (stereo not given)	8.6	-4.9	-0.1	0.1	-4.2
O=C(N/N=C/C=C/c1ccccc1)c1cnccn1	14.6	-0.1	-4.5	2.8	48.3*
O=C(N/N=C\C=C\c1ccc2c(c1)OCO2)c1cccnc1	3.2	-5.3	1.2	1.7	54.5*
CN(c1cccnc1)c1ccc(NC(=O)Cc2c[nH]c3ccccc23)cc1-c1cccnc1F	15.7	/	/	/	/
O=C(N/N=C/c1cccs1)c1ccccn1	-7.5	-0.7	-0.7	87.9	23.3
CC(=O)Nc1ccc(/C=C/c2ccc3cccc([N+](=O)[O-])c3n2)cc1	3.2	3.0	-2.0	-2.8	40.0*
NC1=[N+](Cc2ccccc2)C(Cc2ccccc2)C2C(=C3CCCCC3n3c(=O)n(-c4ccccc4)c(=O)n32)N1 (stereo not given)	0.7	/	/	/	/
CCCCN(CC)CCNC(=O)c1cc2cc3ccc(Cl)cc3nc2o1	-17.1	0.5	18.8	-7.0	22.7
